Consider 25 molecules from PubChem BioAssay (NCATS).

“And” between values parts separate entries of the source, which are not always exact repeats. Identical values can stand only once. Unmarked numbers belong to inactive results. Records with an inconclusive call do not appear. The source made the active and inactive calls. Calls follow the shape of the dose curve; as a rule, active = well fitted curve in the direction sought with a large enough effect; inconclusive = small, poorly fitted or top-dose-only effect, or another doubt; inactive = no such curve, though single readings can be large; an effect the other way counts as inactive or inconclusive.

For experiment [1], the target named is Cytochrome P450 2C9 (Homo sapiens) (UniProt P11712). Briefly: qHTS Assay for Inhibitors and Substrates of Cytochrome P450 2C9 (AID 883). Also: nearly all actives have a fitted effect of over 60% in size. Also: potency is read from the fitted curve at half-maximal effect. As to activity change, negative = inhibition: % is scaled to controls: 0 for no effect and ±100 for the full control effect. Put shortly:
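Human CYP2C9 (10nM) hydroxylated Luciferin-H (100uM, at its KM) to luciferin in 25mM KPO4. Compound was preincubated 10 min at 37C, then NADPH regeneration started a 60 min reaction at 37C. Luminescence was read after detection reagent, normalized to 57uM sulphaphenazole.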
For orientation: qHTS replaces the single test concentration by a dilution series.

Experiment [2] addresses Cytochrome P450 3A4 (Homo sapiens) (UniProt P08684). Briefly: qHTS Assay for Inhibitors and Substrates of Cytochrome P450 3A4 (AID 884). Also: nearly all actives have a fitted effect of over 50% in size. Also: potency is read from the fitted curve at half-maximal effect. As to activity change, negative = inhibition: series mostly up to about 57 µM; % is scaled to controls: 0 for no effect and ±100 for the full control effect. Put shortly: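 20 nM human CYP3A4 with 25 uM Luciferin-PPXE (at KM) in 200 mM KPO4, preincubated 10 min with compound; NADPH regeneration started a 60 min RT reaction. Luciferin detected by luminescence, normalized to 57 uM ketoconazole as full inhibition.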

Experiment [3] shares this target. The experiment is described as follows: qHTS Assay for Activators of Cytochrome P450 3A4 (AID 885). Also: nearly all actives have a fitted effect of over 65% in size. The procedure, abridged: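 Human CYP3A4 (20 nM) with Luciferin-PPXE at 25 uM (its KM) in 200 mM KPO4; 10 min compound preincubation, then NADPH regeneration and 60 min reaction at RT. Luciferin read by luminescence; normalized to 57 uM ketoconazole full inhibition.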

Experiment [4] has as its target Cytochrome P450 2C19 (Homo sapiens) (UniProt P33261). Briefly: qHTS Assay for Inhibitors and Substrates of Cytochrome P450 2C19 (AID 899). Also: nearly all actives have a fitted effect of over 60% in size. Also: potency is read from the fitted curve at half-maximal effect. The procedure, abridged:
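Human CYP2C19 (5nM) with Luciferin-H EGE at 10uM (its KM) in 50mM KPO4 was preincubated with compound for 10 min at 37C. NADPH regeneration started a 60 min 37C reaction. Luciferin was read by luminescence, normalized to 57uM ketoconazole.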

In experiment [5] the target is Cytochrome P450 2D6 (Homo sapiens) (UniProt P10635). Briefly: qHTS Assay for Inhibitors and Substrates of Cytochrome P450 2D6 (AID 891).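 Also: luciferin methyl ether substrate demethylated by CYP2D6 with NADPH regeneration; % is scaled to controls: 0 for no effect and ±100 for the full control effect; nearly all actives have a fitted effect of over 60% in size.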 Put shortly:
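Human CYP2D6 (5 nM) with 30 uM Luciferin-ME EGE (at Km) in 100 mM KPO4, compound preincubated 10 min, then NADPH regeneration system for 60 min at room temperature. Luciferin read by luminescence; normalized to 1.43 uM quinidine.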

Cytochrome P450 3A4 (Homo sapiens), sequence (P08684 whole entry, looked up): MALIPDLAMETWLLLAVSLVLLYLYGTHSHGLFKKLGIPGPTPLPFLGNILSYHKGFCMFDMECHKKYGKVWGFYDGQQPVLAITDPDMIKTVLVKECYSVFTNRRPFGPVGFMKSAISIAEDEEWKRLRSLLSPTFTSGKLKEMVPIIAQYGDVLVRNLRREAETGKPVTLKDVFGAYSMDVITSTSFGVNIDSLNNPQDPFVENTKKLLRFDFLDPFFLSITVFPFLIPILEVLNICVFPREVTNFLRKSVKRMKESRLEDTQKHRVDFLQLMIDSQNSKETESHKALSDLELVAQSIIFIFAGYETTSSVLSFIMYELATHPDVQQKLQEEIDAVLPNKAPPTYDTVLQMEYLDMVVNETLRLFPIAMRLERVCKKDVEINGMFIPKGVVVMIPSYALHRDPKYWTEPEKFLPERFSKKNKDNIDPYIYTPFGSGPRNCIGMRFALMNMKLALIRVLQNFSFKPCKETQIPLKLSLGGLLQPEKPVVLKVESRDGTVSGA
Cytochrome P450 2D6 (Homo sapiens), sequence (P10635 whole entry, looked up): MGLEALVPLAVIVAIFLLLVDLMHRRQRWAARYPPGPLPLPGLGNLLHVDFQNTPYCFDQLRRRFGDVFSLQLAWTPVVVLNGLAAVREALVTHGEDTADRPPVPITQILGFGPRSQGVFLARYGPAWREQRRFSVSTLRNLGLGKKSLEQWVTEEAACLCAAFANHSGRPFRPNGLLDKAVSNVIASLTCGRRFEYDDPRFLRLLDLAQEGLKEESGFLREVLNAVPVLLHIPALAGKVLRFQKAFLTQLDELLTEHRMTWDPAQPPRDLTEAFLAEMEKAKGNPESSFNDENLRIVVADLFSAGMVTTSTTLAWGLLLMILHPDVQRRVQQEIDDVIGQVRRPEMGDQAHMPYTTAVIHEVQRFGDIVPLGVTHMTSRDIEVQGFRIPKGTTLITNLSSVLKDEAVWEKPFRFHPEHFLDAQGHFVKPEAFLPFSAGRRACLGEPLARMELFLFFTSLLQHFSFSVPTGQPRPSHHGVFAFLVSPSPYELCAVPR
Cytochrome P450 2C9 (Homo sapiens), sequence (P11712 whole entry, looked up): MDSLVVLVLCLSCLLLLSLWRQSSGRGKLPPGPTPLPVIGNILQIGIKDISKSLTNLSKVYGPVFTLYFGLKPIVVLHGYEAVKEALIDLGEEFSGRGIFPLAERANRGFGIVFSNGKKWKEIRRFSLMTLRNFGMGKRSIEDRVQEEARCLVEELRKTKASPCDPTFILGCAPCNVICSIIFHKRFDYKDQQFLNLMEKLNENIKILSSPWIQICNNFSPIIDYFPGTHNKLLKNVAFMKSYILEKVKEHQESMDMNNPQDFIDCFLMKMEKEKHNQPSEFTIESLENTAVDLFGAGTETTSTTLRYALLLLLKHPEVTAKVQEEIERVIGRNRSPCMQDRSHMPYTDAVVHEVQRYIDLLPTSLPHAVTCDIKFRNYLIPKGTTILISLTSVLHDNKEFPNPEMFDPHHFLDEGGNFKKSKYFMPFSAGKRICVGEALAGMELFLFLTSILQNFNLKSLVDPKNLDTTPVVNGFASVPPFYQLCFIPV
Cytochrome P450 2C19 (Homo sapiens), sequence (P33261 whole entry, looked up): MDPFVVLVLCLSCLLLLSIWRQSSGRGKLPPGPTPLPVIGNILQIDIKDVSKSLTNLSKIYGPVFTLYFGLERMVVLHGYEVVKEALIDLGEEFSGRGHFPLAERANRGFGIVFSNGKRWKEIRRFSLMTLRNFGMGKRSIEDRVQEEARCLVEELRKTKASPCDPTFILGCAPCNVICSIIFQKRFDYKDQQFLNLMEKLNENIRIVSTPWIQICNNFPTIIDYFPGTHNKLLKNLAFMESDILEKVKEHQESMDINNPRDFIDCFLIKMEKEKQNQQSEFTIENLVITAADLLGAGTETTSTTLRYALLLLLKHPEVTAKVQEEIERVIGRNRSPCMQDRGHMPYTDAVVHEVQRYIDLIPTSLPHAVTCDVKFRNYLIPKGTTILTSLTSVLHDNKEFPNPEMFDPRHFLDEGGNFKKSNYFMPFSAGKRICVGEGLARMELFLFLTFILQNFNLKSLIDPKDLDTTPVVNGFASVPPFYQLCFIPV

`CC12C=C(/C=C/c3ccc(Br)cc3)C(C)(C1)C(c1ccc(Br)cc1)CC2=O` (centres undefined): the values for the Potency in experiment [1] and in experiment [2] were 2.51 µM (active) and 3.98 µM (active), respectively. Also, the activity change, positive = activation in experiment [3] was -72.7% [at 11.4 µM]. For the same molecule, the Potency entry in experiment [4] was “inactive”.
In the case of `CCOC(=O)OCC1C=C[C@H](c2cc(-c3ccccc3)ccc2O)C(c2ccc(C(C)=O)cc2)O1` (some centres undefined), the figures for the Potency in experiment [1], in experiment [2] and in experiment [4] were 0.316 µM (active), 3.16 µM (active) and 3.16 µM (active), respectively. Further, in experiment [3], the activity change, positive = activation was -86.1% [at 11.4 µM].
On to `C=CCC1C=CC(Oc2ccc(OC)cc2)C(CO)O1` (centres undefined), for which the Potency result in experiment [1], in experiment [5] and in experiment [4] was “inactive” each time. Further, the Potency in experiment [2] was 3.98 µM (active). In experiment [3], the activity change, positive = activation was -64.8% [at 11.4 µM].
As to `COC(=O)C1=C(C)N(Cc2ccccc2)C2=C(C(=O)c3ccccc3)C(c3ccccc3)[C@@](O)(C(=O)OC)C(=O)N2C1c1ccccc1` (some centres undefined), the Potency entry in experiment [1], in experiment [5] and in experiment [4] was “inactive” throughout. The activity change, negative = inhibition in experiment [2] was -22.8% [at 11.4 µM]. The activity change, positive = activation in experiment [3] is -54.4% [at 11.4 µM].
For `CNc1ccccc1C(=O)OCC(=O)c1ccccc1`, the Potency result in experiment [1] and in experiment [5] was “inactive” throughout. For the same molecule, in experiment [2], the activity change, negative = inhibition was -18.7% [at 11.4 µM].
Turning to `CCCCOC(OCCCC)[C@H](O)CSc1ccc2ccccc2c1`, the Potency is 2 µM (active) in experiment [1], 5.01 µM (active) in experiment [2] and 3.16 µM (active) in experiment [4]. Moreover, the activity change, positive = activation in experiment [3] is -60.8% [at 11.4 µM].
Consider `C/C(CCC(=O)OC[C@@H]1O[C@H](C#Cc2ccccc2)C=C[C@@H]1Oc1ccc(C)cc1)=N/O[C@@H](C)c1cn([C@H](CO)Cc2ccccc2)nn1`, for which the Potency in experiment [1] was 3.16 µM (active); in experiment [2] it was 3.98 µM (active) and 3.16 µM (active); in experiment [4] it was 3.98 µM (active). Besides, the activity change, positive = activation in experiment [3] is -114% [at 11.4 µM] and -117% [at 11.4 µM].
In the case of `COC(=O)NC(c1ccccc1)[C@@]1(C(=O)OC)CCCC1=O` (some centres undefined), the Potency result in experiment [1], in experiment [5] and in experiment [4] was “inactive” in each case. Further, the activity change, negative = inhibition in experiment [2] was -15.7% [at 11.4 µM].
As for `COc1cccc([C@@H]2Oc3ccc(OC)cc3/C(=N/OC[C@@H](C)[C@H](OCc3ccccc3)C(C)C)[C@@H]2O)c1`, the Potency in experiment [1] was 3.98 µM (active); in experiment [2], 3.16 µM (active); in experiment [4] it was 2 µM (active). The activity change, positive = activation in experiment [3] is -89.7% [at 11.4 µM].
`CC1CCC(C(=O)O)NC1c1cccc(N2CCCC2=O)c1` (centres undefined): the Potency entry in experiment [1], in experiment [5] and in experiment [4] was “inactive” throughout. In addition, in experiment [2], the activity change, negative = inhibition is -12.3% [at 11.4 µM].
For `CCN1C(C)=C(C(=O)OC)C(c2ccccc2)N2C(=O)[C@](O)(C(=O)OC)C(c3ccccc3)C(C(=O)c3ccccc3)=C12` (some centres undefined), the Potency result in experiment [1] and in experiment [4] was “inactive” throughout. For the same molecule, the Potency in experiment [2] is 3.16 µM (active). Moreover, in experiment [3], the activity change, positive = activation was -65.7% [at 11.4 µM].
For the molecule `COC(=O)NC(/C(C(=O)OC)=C(\C)NCc1ccccc1)c1ccco1` (centres undefined), the Potency entry in experiment [1], in experiment [5] and in experiment [4] was “inactive” in each case. Further, the activity change, negative = inhibition in experiment [2] was -20.3% [at 11.4 µM].
Turning to `CC(=O)OCC1OC(C#Cc2ccc(F)cc2F)C=CC1OC(C)=O` (centres undefined), the Potency was 5.01 µM (active) in experiment [1], 3.16 µM (active) in experiment [2] and 2.51 µM (active) in experiment [4]. Besides, the activity change, positive = activation in experiment [3] was -91.4% [at 11.4 µM].
With `CC(=O)c1ccc(C2C=CC(Oc3ccc(-c4ccccc4)cc3)C(CO)O2)cc1` (centres undefined), in experiment [1], the Potency is 3.98 µM (active). Further, the activity change, negative = inhibition in experiment [2] is 0.0168% [at 11.4 µM]. The Potency result in experiment [5] was “inactive”.
In the case of `CC1C=CCCOC1c1ccccc1` (centres undefined), the Potency entry in experiment [1] and in experiment [5] was “inactive” each time. Further, the activity change, negative = inhibition in experiment [2] was -13.6% [at 11.4 µM].
On to `COC(=O)NC(c1cccc(C)c1)[C@@]1(C(=O)OC)CCCC1=O` (some centres undefined), for which the Potency result in experiment [1], in experiment [5] and in experiment [4] was “inactive” each time. The activity change, negative = inhibition in experiment [2] is -25.8% [at 11.4 µM].
As to `COc1ccc(OCC2CC3C(CCC(C)C3c3ccc(Br)cc3)C(=O)O2)cc1` (centres undefined), the Potency result in experiment [1] and in experiment [4] was “inactive” throughout. For the same molecule, the Potency in experiment [2] was 3.98 µM (active). Besides, the activity change, positive = activation in experiment [3] is -84.4% [at 11.4 µM].
For `COc1cccc(/C=C/C2=CC3(C)CC2(C)C(c2cccc(OC)c2)CC3=O)c1` (centres undefined), the Potency in experiment [1] is 3.16 µM (active); in experiment [2] it was 3.98 µM (active); in experiment [4], 2 µM (active). In addition, the activity change, positive = activation in experiment [3] is -78.1% [at 11.4 µM].
Take `Cc1cc(C)cc(C#CC2C=CC(Oc3ccc(C4CCCC4)cc3)C(CO)O2)c1` (centres undefined): the Potency result in experiment [1], in experiment [5] and in experiment [4] was “inactive” each time. Further, the Potency in experiment [2] is 3.98 µM (active). In experiment [3], the activity change, positive = activation is -81.6% [at 11.4 µM].
In the case of `CC12CC3OS(=O)OC3CC3C4C(C(OCc5ccccc5)C31)C42` (centres undefined), the Potency entry in experiment [1] and in experiment [5] was “inactive” throughout. In experiment [2], the activity change, negative = inhibition was -26.1% [at 11.4 µM].
As to `CCCCCCCC#Cc1ccccc1/C=N/S(=O)c1ccc(C)cc1` (centres undefined), the Potency entry in experiment [1] and in experiment [4] was “inactive” each time. Also, in experiment [2], the Potency is 3.98 µM (active). In experiment [3], the activity change, positive = activation was -65.3% [at 11.4 µM].
Regarding `COc1ccc(OC)c(C2OCCC=CC2C)c1` (centres undefined), the Potency result in experiment [1], in experiment [5] and in experiment [4] was “inactive” in each case. For the same molecule, the activity change, negative = inhibition in experiment [2] was -16.9% [at 11.4 µM].
For `COC(=O)NC(CC(C)=O)c1cccc(F)c1` (centres undefined), the Potency entry in experiment [1], in experiment [5] and in experiment [4] was “inactive” throughout. Further, in experiment [2], the activity change, negative = inhibition was -53.6% [at 11.4 µM].
Turning to `COc1ccc(O[C@H]2C=C[C@@H](c3ccccc3)O[C@H]2COC(=O)CC/C(C)=N\O[C@@H](C)c2cn([C@H](CO)Cc3ccccc3)nn2)cc1`, the Potency is 1.26 µM (active) in experiment [1]; 3.98 µM (active) and 5.01 µM (active) in experiment [2]; 63.1 nM (active) and 631 nM (active) in experiment [4]. Further, the activity change, positive = activation in experiment [3] was -87.6% [at 11.4 µM] and -97.7% [at 11.4 µM].
As for `COC(=O)NC(CC(C)=O)c1cccs1` (centres undefined), the Potency entry in experiment [1], in experiment [5] and in experiment [4] was “inactive” throughout. For the same molecule, the activity change, negative = inhibition in experiment [2] was -9.41% [at 11.4 µM].
